In PubChem BioAssay (NCATS):
“And” between values parts separate entries of the source, which are not always exact repeats. Identical values can stand only once. A number with no mark means an inactive call. Inconclusive results are not listed. Where a call stands in place of a potency, no number is given. The source made the active and inactive calls. Unless noted, calls follow the shape of the dose curve; as a rule, active = well fitted curve in the direction sought with a large enough effect; inconclusive = small, poorly fitted or top-dose-only effect, or another doubt; inactive = no such curve, though single readings can be large; an effect the other way counts as inactive or inconclusive.

Columns and labels:
[1] = qHTS assay for small molecule disruptors of the mitochondrial membrane potential - 1 hr assay (AID 651754; calls by dose curve; also: nearly all actives have a fitted effect of over 35% in size); conditions: series mostly up to 92.2 µM
Summary of the method: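 Mitochondrial potential in living HepG2 cells after 1 hr compound treatment at 37C was read with Mito-MPS dye added for a further 30 min. Red aggregate and green monomer fluorescence were measured; loss of potential leaves dye as cytoplasmic monomers.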

[2] = qHTS assay for small molecule disruptors of the mitochondrial membrane potential - 5 hr assay (AID 651755; calls by dose curve; also: nearly all actives have a fitted effect of over 40% in size); conditions: JC-1-type ratio dye; series mostly up to 92.2 µM
Summary of the method: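 Seed HepG2 overnight, add compound, incubate 5 hr at 37C and 5% CO2, stain 30 min with Mito-MPS, then measure monomer (490/535 nm) and aggregate (540/590 nm) fluorescence.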

[3] = molecular target: Tumor necrosis factor (Homo sapiens) (UniProt P01375); experiment: qHTS assay to identify small molecules that stimulate Tumor Necrosis Factor-alpha (TNF-alpha) secretion (AID 651757; active = well fitted curve in the direction sought with a large enough effect in the signal ratio; the % refers to the signal ratio); conditions: Human cells, HTRF 665/615 ratio; series mostly up to 92.2 µM
Tumor necrosis factor (Homo sapiens), sequence (P01375 whole entry, looked up): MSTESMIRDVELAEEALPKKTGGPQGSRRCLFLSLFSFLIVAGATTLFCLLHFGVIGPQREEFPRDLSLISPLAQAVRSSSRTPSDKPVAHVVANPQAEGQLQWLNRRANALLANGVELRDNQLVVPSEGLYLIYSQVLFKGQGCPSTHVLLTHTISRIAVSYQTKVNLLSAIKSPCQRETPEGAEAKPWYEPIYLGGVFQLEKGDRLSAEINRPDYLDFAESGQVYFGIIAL
Summary of the method: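 Secreted TNF-alpha quantified by TR-FRET sandwich of two labeled anti-TNF-alpha antibodies, incubated 3 hr at room temperature. Preceded by 17 hr, 37 C compound treatment of THP-1 cells at 3000 cells/well.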

[4] = qHTS assay for environmental chemicals that activate the Aryl hydrocarbon Receptor (AhR) signaling pathway (AID 651777); conditions: 1A2-DRE human hepatoma cells, luciferase, 24 h; activation: stronger effect = higher value; also: nearly all actives have a fitted effect of over 15% in size
Summary of the method: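 1A2-DRE human hepatoma reporter line; 1,200 cells/well; cmpd or DMSO 24 h, 37 C/5% CO2; One-Glo 30 min RT; luciferase lum.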

[5] = molecular target: Peroxisome proliferator-activated receptor alpha (Homo sapiens) (UniProt Q07869); experiment: qHTS assay for small molecule agonists of the peroxisome proliferator-activated receptor alpha (PPARalpha) signaling pathway (AID 651778); conditions: PathHunter PPARalpha complementation, chemiluminescence, 6 h; max response: stronger effect = higher value
Peroxisome proliferator-activated receptor alpha (Homo sapiens), sequence (Q07869 whole entry, looked up): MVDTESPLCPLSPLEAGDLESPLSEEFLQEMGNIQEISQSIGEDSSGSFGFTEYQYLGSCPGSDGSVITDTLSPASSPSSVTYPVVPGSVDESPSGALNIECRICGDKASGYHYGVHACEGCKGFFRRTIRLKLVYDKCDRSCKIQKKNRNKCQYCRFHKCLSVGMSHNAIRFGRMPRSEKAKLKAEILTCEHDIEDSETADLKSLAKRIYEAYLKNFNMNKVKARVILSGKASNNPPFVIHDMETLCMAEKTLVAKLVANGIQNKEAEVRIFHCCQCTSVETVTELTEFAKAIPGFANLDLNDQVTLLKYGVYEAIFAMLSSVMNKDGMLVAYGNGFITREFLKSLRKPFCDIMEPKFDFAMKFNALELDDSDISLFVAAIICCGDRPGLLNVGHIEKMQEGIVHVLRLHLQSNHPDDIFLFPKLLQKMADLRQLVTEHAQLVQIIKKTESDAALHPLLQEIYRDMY
Summary of the method: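 Cells plated at 2,000/well and held overnight at 37 C, 5% CO2, then compound added by pin tool for 6 hr; after PathHunter detection reagent and 60 min at room temperature, chemiluminescence from enzyme complementation was read.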

[6] = molecular target: Nuclear receptor ROR-gamma (Homo sapiens) (UniProt P51449); experiment: qHTS assay for small molecule antagonists of the retinoid-related orphan receptor gamma (ROR-gamma) signaling pathway (AID 651802); conditions: ROR-gamma antagonist cell reporter assay; series mostly up to 92.2 µM; also: nearly all actives have a fitted effect of over 60% in size; also: potency is read from the fitted curve at half-maximal effect
Nuclear receptor ROR-gamma (Homo sapiens), sequence (P51449 whole entry, looked up): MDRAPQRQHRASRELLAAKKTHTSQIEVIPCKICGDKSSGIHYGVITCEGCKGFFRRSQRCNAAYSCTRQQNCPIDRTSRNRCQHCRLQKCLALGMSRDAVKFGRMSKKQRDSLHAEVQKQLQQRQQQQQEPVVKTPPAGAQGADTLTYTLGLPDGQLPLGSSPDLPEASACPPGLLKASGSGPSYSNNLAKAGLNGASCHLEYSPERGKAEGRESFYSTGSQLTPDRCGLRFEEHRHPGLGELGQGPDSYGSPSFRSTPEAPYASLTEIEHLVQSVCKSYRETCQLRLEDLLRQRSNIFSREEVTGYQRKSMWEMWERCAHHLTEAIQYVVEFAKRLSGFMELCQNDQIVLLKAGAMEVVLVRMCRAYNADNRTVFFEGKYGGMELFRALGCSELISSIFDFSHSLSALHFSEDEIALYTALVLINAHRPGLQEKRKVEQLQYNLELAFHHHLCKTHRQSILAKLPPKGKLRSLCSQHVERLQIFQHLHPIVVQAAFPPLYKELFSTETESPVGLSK
Summary of the method: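 Luminescence (One-Glo, 30 min RT) measured 16 h after compound addition and doxycycline induction at 37C. Reporter: RORE-luciferase under TET-inducible ROR-gamma in CHO cells.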

[7] = qHTS assay for small molecule antagonists of the retinoid-related orphan receptor gamma (ROR-gamma) signaling pathway - cell viability counter screen (AID 720652; active = well fitted curve in the direction sought with a large enough effect in the repeat runs; an effect the other way counts as inactive or inconclusive;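 also: compound exposure lasted 16 hr before ATP read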; also: potency is read from the fitted curve at half-maximal effect); conditions: RORgamma reporter cell line viability counter screen; series mostly up to 92.2 µM
Summary of the method: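 Cytotoxicity counter screen: intracellular ATP (CellTiter-Glo luminescence) measured in the doxycycline-induced CHO RORE-luciferase reporter line after 16 hr compound exposure at 37 C, 5% CO2.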

[8] = qHTS assay for small molecule agonists of the antioxidant response element (ARE) signaling pathway measured by Nrf2-dependant transcriptional activity - cell viability counter screen (AID 720653; active = well fitted curve in the direction sought with a large enough effect in the repeat runs; an effect the other way counts as inactive or inconclusive); conditions: ARE-bla HepG2 viability, CellTiter-Glo ATP luminescence, 16 h; max response: stronger effect = lower value
Summary of the method: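 ARE-bla HepG2 cells (2,000/well) rested 5 hrs at 37C/5% CO2, then exposed to compounds in DMSO for 16 hrs. Viability was read in the same wells as intracellular ATP by luminescence, 30 min at room temperature after reagent addition.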

[9] = qHTS Assay for Identifying Gametocytocidal Compounds (AID 743244);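 also: actives lower the fluorescent signal which means gametocytes are killed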; conditions: P. falciparum 3D7 stage III-V gametocytes, alamarBlue, 72 h; max response: stronger effect = lower value
Summary of the method: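 Stage III–V gametocytes of P. falciparum 3D7 were seeded at 20,000 cells/well onto pre-dispensed compounds. After 72 h, 37 °C, 5% CO2, alamarBlue was added for another 24 h.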

[10] = molecular target: Tyrosine-protein kinase Yes (Homo sapiens) (UniProt P07947); experiment: qHTS for small molecule inhibitors of Yes1 kinase: Primary Screen (AID 686947); conditions: Yes1 kinase biochemical qHTS inhibition; series mostly up to 76.9 µM; also: nearly all actives have a fitted effect of over 60% in size
Tyrosine-protein kinase Yes (Homo sapiens), sequence (P07947 whole entry, looked up): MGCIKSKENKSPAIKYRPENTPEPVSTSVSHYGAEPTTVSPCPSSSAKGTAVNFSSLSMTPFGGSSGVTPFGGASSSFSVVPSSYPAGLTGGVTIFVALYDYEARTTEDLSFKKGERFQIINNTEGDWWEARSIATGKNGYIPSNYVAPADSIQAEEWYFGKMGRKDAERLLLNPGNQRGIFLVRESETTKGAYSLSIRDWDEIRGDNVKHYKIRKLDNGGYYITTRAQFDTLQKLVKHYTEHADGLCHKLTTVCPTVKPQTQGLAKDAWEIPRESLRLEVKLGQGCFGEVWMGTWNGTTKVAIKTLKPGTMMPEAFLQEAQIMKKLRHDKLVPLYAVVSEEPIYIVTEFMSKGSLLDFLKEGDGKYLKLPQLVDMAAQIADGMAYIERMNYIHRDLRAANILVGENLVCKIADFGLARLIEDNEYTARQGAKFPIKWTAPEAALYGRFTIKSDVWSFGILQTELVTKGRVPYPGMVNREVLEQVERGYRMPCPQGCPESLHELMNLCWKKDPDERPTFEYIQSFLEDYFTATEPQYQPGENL
Summary of the method: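 ADP-Glo luminescence reports ADP formed by 4 nM Yes1 phosphorylating poly(E4Y) (0.3 mg/mL) with 0.1 mM ATP for 60 min at room temperature, following 20 min compound preincubation; normalised between DMSO wells with and without enzyme.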

[11] = qHTS for small molecule inhibitors of Yes1 kinase: Counter Assay (AID 686950); conditions: series mostly up to 76.9 µM;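 also: no kinase present so only ADP-Glo detection of a fixed ADP amount is tested; luminescence from ADP-Glo reporting ADP in a fixed ATP and ADP mixture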
Summary of the method: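 Measuring interference with ADP-Glo, the assay ran 60 min at room temperature on an ATP/ADP mix lacking enzyme. Values were normalized to ATP-plus-ADP (maximum) and ATP-only (minimum) DMSO controls.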

[12] = molecular target: Arylsulfatase A (Homo sapiens) (UniProt P15289); experiment: qHTS screen for enhancers of Arylsulfatase A (ASA1): LOPAC Validation Assay (AID 720538); conditions: ASA enzyme activity, LOPAC qHTS enhancer assay; series mostly up to 57.5 µM
Arylsulfatase A (Homo sapiens), sequence (P15289 whole entry, looked up): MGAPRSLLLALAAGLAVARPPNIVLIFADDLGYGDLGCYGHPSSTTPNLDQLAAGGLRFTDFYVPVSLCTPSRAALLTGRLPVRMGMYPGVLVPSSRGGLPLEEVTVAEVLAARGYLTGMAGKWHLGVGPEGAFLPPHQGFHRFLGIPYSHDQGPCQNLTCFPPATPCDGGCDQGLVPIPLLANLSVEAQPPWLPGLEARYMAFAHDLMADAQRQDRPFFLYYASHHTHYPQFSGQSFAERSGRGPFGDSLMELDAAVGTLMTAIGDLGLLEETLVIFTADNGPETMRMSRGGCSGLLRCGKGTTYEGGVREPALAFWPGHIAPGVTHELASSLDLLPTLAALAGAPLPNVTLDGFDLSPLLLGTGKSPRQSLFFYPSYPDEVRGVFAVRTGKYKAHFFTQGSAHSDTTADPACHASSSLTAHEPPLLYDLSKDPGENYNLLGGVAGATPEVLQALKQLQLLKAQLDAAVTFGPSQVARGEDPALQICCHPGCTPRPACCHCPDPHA
Summary of the method: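 First, ASA-I179S fibroblasts from an MLD patient adhered for 6 hrs. Next, compounds were added for 48h. Then pNCS substrate (0.5mM final) with lysis buffer reacted 14h at room temperature before NaOH stop and fluorescence measurement.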

[13] = qHTS for compounds that reverse cellular toxicity of Amyloid beta (A-beta) peptide in yeast: LOPAC Validation Assay (AID 720559); conditions: yeast expressing A-beta; series mostly up to 46.1 µM
Summary of the method: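 Activity is expressed relative to DMSO and an equimolar ferric chloride/clioquinol mix. Compounds were pinned into medium with A-beta-expressing yeast, grown 48 hr at 30 C, then read by absorbance at 600 nm.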

[14] = qHTS for Activators of Parkin Expression: LOPAC Validation Assay (NLuc Reporter) (AID 720572); conditions: Parkin promoter NanoLuc reporter cells, luminescence, percent of positive control, DMSO as zero; series mostly up to 46.1 µM
Summary of the method: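 Cells harboring the Parkin-promoter coincidence reporter were treated for 24 h at seven concentrations. NLuc output was measured sequentially after the FLuc channel and scaled between DMSO and positive control values.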

[15] = qHTS for Activators of Parkin Expression: LOPAC Validation Assay (FLuc Reporter) (AID 720573); conditions: Cell line, PRKN promoter firefly luciferase reporter, vehicle wells = 0, positive control = 100%; series mostly up to 46.1 µM
Summary of the method: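 A neuronal cell line harbouring FLuc and NLuc reporters behind the Parkin promoter was exposed to compounds for 24 h. Firefly luciferase signal, measured after 10 min with detection reagent, was scaled to DMSO and positive-control wells.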

[16] = molecular target: T1, Hexokinase-4 (Homo sapiens) + Glucokinase regulatory protein (Homo sapiens) (UniProt P35557+Q14397); experiment: qHTS assay for inhibitors of recombinant human GCK-GKRP interaction: Diaphorase-coupled assay (AID 743205); conditions: G6PDH/diaphorase resorufin fluorescence; series mostly up to 57.5 µM
T1 sequence (P35557 whole entry, looked up): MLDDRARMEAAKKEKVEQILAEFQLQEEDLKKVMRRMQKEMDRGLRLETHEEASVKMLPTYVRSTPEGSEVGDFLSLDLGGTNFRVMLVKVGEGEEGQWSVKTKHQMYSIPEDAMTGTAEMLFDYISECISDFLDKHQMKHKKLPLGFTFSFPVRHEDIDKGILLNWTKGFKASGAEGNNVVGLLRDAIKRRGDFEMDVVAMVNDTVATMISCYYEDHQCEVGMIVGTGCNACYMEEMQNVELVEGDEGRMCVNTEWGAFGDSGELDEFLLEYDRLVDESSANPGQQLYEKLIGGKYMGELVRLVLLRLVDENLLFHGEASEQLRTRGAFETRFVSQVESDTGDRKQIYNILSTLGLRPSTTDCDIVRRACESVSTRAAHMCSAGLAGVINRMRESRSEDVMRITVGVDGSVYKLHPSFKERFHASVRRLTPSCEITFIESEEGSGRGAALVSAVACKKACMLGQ
T1 sequence (Q14397 whole entry, looked up): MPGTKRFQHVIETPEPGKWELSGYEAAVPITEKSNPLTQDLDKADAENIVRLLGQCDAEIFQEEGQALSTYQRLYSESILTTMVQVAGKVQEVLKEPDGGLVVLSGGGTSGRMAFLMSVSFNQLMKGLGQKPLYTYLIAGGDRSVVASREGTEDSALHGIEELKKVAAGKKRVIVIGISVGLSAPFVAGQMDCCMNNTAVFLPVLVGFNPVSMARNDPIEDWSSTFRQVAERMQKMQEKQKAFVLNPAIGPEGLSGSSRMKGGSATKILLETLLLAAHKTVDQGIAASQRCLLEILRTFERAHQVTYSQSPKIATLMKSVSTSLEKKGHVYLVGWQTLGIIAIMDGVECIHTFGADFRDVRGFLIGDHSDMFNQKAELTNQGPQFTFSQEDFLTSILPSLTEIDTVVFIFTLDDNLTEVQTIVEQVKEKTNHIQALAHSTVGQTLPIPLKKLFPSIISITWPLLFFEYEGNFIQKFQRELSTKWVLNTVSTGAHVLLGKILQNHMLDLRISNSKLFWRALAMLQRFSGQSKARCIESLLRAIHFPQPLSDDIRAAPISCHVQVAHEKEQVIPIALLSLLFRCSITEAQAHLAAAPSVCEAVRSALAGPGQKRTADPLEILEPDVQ
Summary of the method: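 Inhibitors of the GCK–GKRP complex relieve GKRP suppression of GCK, detected through a G6PDH–diaphorase cascade reducing resazurin. Human GST-GCK and FLAG-GKRP are used at 10 nM with 5 mM glucose and 0.4 mM ATP.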

[17] = molecular target: T1, Hexokinase-4 (Homo sapiens) + Glucokinase regulatory protein (Homo sapiens); experiment: qHTS assay for inhibitors of recombinant human GCK-GKRP interaction: ADP-Glo assay (AID 743206); conditions: ADP-Glo luminescence, 60 min, 0% = vehicle-only wells with enzyme present; series mostly up to 76.9 µM
Summary of the method: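 Pin-transferred compounds meet a 15 nM GST-GCK/15 nM FLAG-GKRP/2 uM S6P mix (dispense concentrations). ATP is then added to 0.4 mM final with 5 mM glucose, and the reaction runs 60 min at room temperature. ADP is quantified luminescently.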

[18] = molecular target: T1, Hexokinase-4 (Homo sapiens) + Glucokinase regulatory protein (Homo sapiens); experiment: qHTS assay for inhibitors of recombinant human GCK-GKRP interaction: HTRF assay (AID 743207); conditions: recombinant GCK-GKRP HTRF binding, 60 min; series mostly up to 57.5 µM
Summary of the method: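 Steps: dispense GCK–GKRP complex (5 nM each, GST- and FLAG-tagged) with 2 uM S6P; pin in compounds; add XL665/Eu-cryptate-labelled antibodies; incubate 60 min at room temperature; read time-resolved FRET at 665 and 615 nm.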

[19] = qHTS assay to identify small molecules that stimulate interleukin-8 (IL-8) secretion (AID 651758; active = well fitted activation curve with a large enough effect in the signal ratio; the % refers to the signal ratio; also: potency is read from the fitted curve at half-maximal effect); conditions: HTRF ratio (665/615); series mostly up to 92.2 µM
Summary of the method: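 Quantitative HTS in THP-1 monocytic cells at 2000 cells per well, with 16 hrs compound incubation at 37 C. IL-8 in the medium was then quantified by HTRF immunoassay, read after 1-3 hrs at room temperature.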

[20] = qHTS assay for small molecule activators of the nuclear factor-kappa B (NF-kB) signaling pathway (AID 651749; active = well fitted activation curve with a large enough effect in the signal ratio; the % refers to the signal ratio); conditions: NF-kB-bla ME-180 cells, beta-lactamase FRET ratio, 16 h; stronger effect = higher value
Summary of the method: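 Human ME-180 cervical cells with an NF-kB-bla construct; compounds added via 23 nL pin transfer, DMSO as vehicle; incubation 16 hr. Reporter activity measured by FRET disruption.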

Row | SMILES | Potency [1] | Potency [2] | outcome [3] | activation [4] | max response [5] | Potency [6] | Potency [7] | max response [8] | max response [9] | Potency [10] | outcome [11] | Potency [12] | outcome [13] | outcome [14] | outcome [15] | outcome [16] | outcome [17] | outcome [18] | Potency [19] | activation [20]
1 | OCCOc1ccccc1 | inactive | inactive | inactive | -1.68% and 1.95% and 8.55% | -6.3% and -2.04% and 0.179% | inactive | inactive | -0.196% and 2.04% and -9.12% | 3.27% and 3.36% | – | – | – | – | – | – | – | – | – | – | –
2 | COC[C@H]1OC(=O)c2coc3c2[C@@]1(C)C1=C(C3=O)C2CCC(=O)[C@@]2(C)C[C@H]1OC(C)=O (stereo partly specified) | – | – | – | – | – | – | – | – | 9.51% | inactive | inactive | inactive | inactive | inactive | inactive | inactive | inactive | inactive | – | –
3 | COc1cc2c(c(OC)c1OC)-c1ccc(OC)c(=O)cc1[C@@H](NC(C)=O)CC2 | – | – | – | – | – | 335 nM (active) and 119 nM (active) | – | – | – | – | – | – | – | – | – | – | – | – | 53.1 nM (active) and 47.3 nM (active) | –
4 | CCCC(C)(COC(N)=O)COC(=O)NC(C)C (stereo unspecified) | – | – | inactive | 0.419% and -1.4% | -0.746% and -1.22% | inactive | inactive | -3.52% and -3.1% | 10.4% and -6.54% | – | – | inactive | inactive | inactive | inactive | inactive | inactive | inactive | inactive | –
5 | CNCC(O)c1ccc(O)cc1 (stereo unspecified) | – | – | inactive | -0.394% | -4.08% | inactive | inactive | 12.1% | 28.1% | – | – | inactive | inactive | inactive | inactive | inactive | inactive | inactive | – | -1.11%
6 | N[C@@H](Cc1ccc(N(CCCl)CCCl)cc1)C(=O)O | inactive | inactive | inactive | 3.17% and 3.79% | -0.479% and -0.609% | 26.6 µM (active) | 21.1 µM (active) | -3.2% and -6.56% | 7.49% | – | – | – | – | – | – | – | – | – | – | 3.45% and -0.304%
